In PubChem BioAssay (NCATS):
Records with an inconclusive call do not appear. Activity calls are given as the source filed them. Unless noted, calls follow the shape of the dose curve; as a rule, active = well fitted curve in the direction sought with a large enough effect; inconclusive = small, poorly fitted or top-dose-only effect, or another doubt; inactive = no such curve, though single readings can be large; an effect the other way counts as inactive or inconclusive.

How the values were obtained:
[1] = target: Luciferin 4-monooxygenase (Photinus pyralis) (UniProt P08659); assay: Biochemical firefly luciferase enzyme assay for NPC (AID 624030);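 also: purified P. pyralis luciferase at 10 nM with luciferin and ATP substrate; 0% = DMSO and -100% = full luciferase inhibition by PTC124 control; nearly all actives have a fitted effect of over 70% in size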
Procedure, shortened: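 Direct inhibition of firefly luciferase enzyme (10 nM final, 50 mM Tris Acetate) assessed by luminescence within 5 minutes. Percent activity scaled between DMSO and PTC124 positive control, with concentration-effect curves classified by fit quality and response.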

[2] = qHTS Assay for Identifying Gametocytocidal Compounds (AID 743244);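 also: % is scaled to controls: 0 for no effect and ±100 for the full control effect; actives lower the fluorescent signal which means gametocytes are killed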; conditions: P. falciparum 3D7 stage III-V gametocytes, alamarBlue, 72 h; max response: stronger effect = lower value
Procedure, shortened: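 Compounds are pinned into medium, gametocytes (stage III–V, 3D7, 20,000 cells/well) added, and plates held 72 h at 37 °C in 5% CO2. AlamarBlue follows for 24 h before fluorescence reading.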

[3] = P-glycoprotein substrates identified in KB-8-5-11 adenocarcinoma cell line, qHTS therapeutic library screen (AID 1346987); also: % is scaled to controls: 0 for no effect and ±100 for the full control effect; nearly all actives have a fitted effect of over 65% in size
Procedure, shortened: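 Human cervical adenocarcinoma KB-8-5-11 cells, selected in colchicine to over-express P-gp and assayed without it, were exposed for 72 h to titrated compounds. An ATP-based luminescent viability signal gave AC50.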

[4] = Primary qHTS for Huh7 cytotoxicity: counterscreen for inhibitors of MERS-S pseudotyped particle cell entry (AID 1479147; calls by dose curve; also: % is scaled to controls: 0 for no effect and ±100 for the full control effect); conditions: outcome: dose series up to 57.1 µM unless noted
[5] = Primary qHTS for inhibitors of MERS-S pseudo-typed particle cell entry (AID 1479149; calls by dose curve; also: % is scaled to controls: 0 for no effect and ±100 for the full control effect; nearly all actives have a fitted effect of over 60% in size)
[6] = Primary qHTS for Vero E6 cytotoxicity: counterscreen for inhibitors of SARS-S pseudo-typed particle cell entry (AID 1479150; calls by dose curve); conditions: outcome: dose series up to 57.1 µM unless noted
[7] = Cytotoxicity counterscreen for inhibitors of SARS-CoV-2 cell entry (AID 1645845; calls by dose curve; also: % is scaled to controls: 0 for no effect and ±100 for the full control effect; nearly all actives have a fitted effect of over 50% in size)
Procedure, shortened: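 ATP-content luminescence (ATPLite 1step, 15 min RT) read after 48 h compound exposure of Expi293F cells stably expressing human ACE2; normalized to cells-only wells and media-only wells.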

[8] = Primary qHTS to identify inhibitors of SARS-CoV-2 cell entry (AID 1645846; calls by dose curve; also: nearly all actives have a fitted effect of over 45% in size); conditions: activity change, negative = inhibition: at 57.1 µM (top of the series) unless noted
Procedure, shortened: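 Entry measured by luciferase signal 48 h after adding SARS-CoV-2-S pseudotyped MLV particles to HEK293-ACE2 cells preincubated 1 h with compounds. Normalisation: bald particles and spike particles.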

[9] = target: Glutathione peroxidase 1 (Homo sapiens) (UniProt P07203); assay: Primary qHTS Assay for Inhibitors of Recombinant Selenoprotein Glutathione Peroxidase 1 (GPX1) (AID 1845191); also: nearly all actives have a fitted effect of over 65% in size
Procedure, shortened: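 NADPH consumption tracked by fluorescence at 340/450 nm between t=0 and t=15 min, room temperature. Final mix: 10 nM GPX1, 100 nM glutathione reductase, 1 mM GSH, 0.5 mM NADPH, 0.5 mM cumene hydroperoxide, 0.01% BSA; 30 min compound–enzyme preincubation.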

[10] = target: Phospholipid hydroperoxide glutathione peroxidase GPX4 (Homo sapiens) (UniProt P36969); assay: Primary qHTS Assay for Inhibitors of Recombinant Selenoprotein Glutathione Peroxidase 4 (GPX4) (AID 1845192); also: % is scaled to controls: 0 for no effect and ±100 for the full control effect; nearly all actives have a fitted effect of over 65% in size
Procedure, shortened: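 NADPH consumption followed by fluorescence at 340/450 nm, t=0 and after 15 min at room temperature. Reaction started with cumene hydroperoxide (0.5 mM final) after 30 min compound–GPX4 preincubation; final 200 nM GPX4, 100 nM GR, 1 mM GSH, 0.5 mM NADPH.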

[11] = system: KB-3-1; assay: Cytotoxic Profiling of Annotated Libraries Using Quantitative High-Throughput Screening (AID 1296008); conditions: Five cell lines viability, CellTiter-Glo ATP luminescence, 48-72 h; max response: stronger effect = lower value; also: % is scaled to controls: 0 for no effect and ±100 for the full control effect; nearly all actives have a fitted effect of over 60% in size
Procedure, shortened: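 Cytotoxicity was measured as CellTiter-Glo ATP luminescence, read after 10 min at room temperature. Compound treatment of the cells lasted 48 or 72 hr at 37 degrees Celsius in a qHTS format.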

[12] = Drug repurposing screens with cells derived from glioblastoma tumor samples (AID 1345199); conditions: GBM patient neurospheres viability, ATP luminescence, 48 h; Potency: tumour line A; series mostly up to 45.9 µM; also: % is scaled to controls: 0 for no effect and ±100 for the full control effect; nearly all actives have a fitted effect of over 40% in size
Procedure, shortened: (§1)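 Primary testing used CD133+ neurospheres from four GBM patients, seven concentrations, 48 h exposure and ATP-based viability; confirmation added three slower-growing patient lines.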

[13] = system: astro; assay: as above; conditions: viability, ATP luminescence, 48 h; series mostly up to 45.9 µM
Procedure, shortened: as §1

[14] = system: Zika virus NS2B-NS3 protease (unlinked complex); assay: Primary screen GU Rhodamine qHTS for Zika virus inhibitors: Unlinked NS2B-NS3 protease assay (AID 1347159); also: % is scaled to controls: 0 for no effect and ±100 for the full control effect; nearly all actives have a fitted effect of over 60% in size
Procedure, shortened: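 Percent inhibition came from the 15-min rise in Rhodamine110 fluorescence (1.5 microM substrate, ~15% conversion), normalized to no-inhibitor and no-enzyme wells and Hill-fitted. Unlinked protease, 25 nM, pH 8.0 Tris buffer; compounds up to 114 microM, 15-min preincubation.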

[15] = system: Zika virus NS2B-NS3 protease (linked construct); assay: Primary screen NINDS Rhodamine qHTS for Zika virus inhibitors (AID 1347160); also: % is scaled to controls: 0 for no effect and ±100 for the full control effect; nearly all actives have a fitted effect of over 55% in size
Procedure, shortened: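 Rhodamine110-peptide cleavage (1.5 µM substrate) by 25 nM linked NS2B-NS3 enzyme at pH 8.0 (Tris, Tween 20), after 15 min RT preincubation with compounds; 15-min fluorescence change normalized to controls and Hill-fitted.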

[16] = target: Cytochrome P450 2D6 (Homo sapiens) (UniProt P10635); assay: Cytochrome P450 family 2 subfamily D member 6 (CYP2D6) small molecule antagonists: luciferase biochemical (cell-free) qHTS assay (AID 1645840; active = well fitted curve in the direction sought with a large enough effect in the repeat runs; an effect the other way counts as inactive or inconclusive; also: potency is read from the fitted curve at half-maximal effect; nearly all actives have a fitted effect of over 55% in size)
Procedure, shortened: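 P450-Glo CYP2D6 system: proluciferin substrate converted by enzyme to luciferin, read by luminescence proportional to activity. Enzyme-substrate mix with compound 10 min at room temperature, then NADPH regeneration 1 h before detection reagent.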

[17] = target: Cytochrome P450 2C9 (Homo sapiens) (UniProt P11712); assay: Cytochrome P450 family 2 subfamily C member 9 (CYP2C9) small molecule antagonists: luciferase biochemical (cell-free) qHTS assay (AID 1645842; active = well fitted curve in the direction sought with a large enough effect in the repeat runs; an effect the other way counts as inactive or inconclusive; also: potency is read from the fitted curve at half-maximal effect; nearly all actives have a fitted effect of over 55% in size)
Procedure, shortened: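 P450-Glo CYP2C9 system: proluciferin substrate with enzyme in mix containing 0.4% BSA, 10 min at room temperature, then NADPH regeneration solution added and incubated 1 h at 37C. Detection reagent stopped reaction; luminescence read after 20 min as RLU.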

[18] = target: Catechol O-methyltransferase (Homo sapiens) (UniProt P21964); assay: Confirmatory Screen for Target Class Profiling of Small Molecule Inhibitors of Methyltransferases (AID 1745852); conditions: MTase-Glo luminescence, SAH detection, recombinant enzyme; measured here: COMT max response; stronger effect = lower value; as to activity change, negative = inhibition: % is scaled to controls: 0 for no effect and ±100 for the full control effect
[19] = target: Guanidinoacetate N-methyltransferase (Homo sapiens) (UniProt Q14353); assay: as above; conditions: activity change, negative = inhibition: at 57.3 µM (top of the series) unless noted
[20] = target: Nicotinamide N-methyltransferase (Homo sapiens) (UniProt P40261); assay: as above; conditions: MTase-Glo luminescence, SAH detection, recombinant enzyme; measured here: NNMT max response; stronger effect = lower value
[21] = target: Phenylethanolamine N-methyltransferase (Homo sapiens) (UniProt P11086); assay: as above; conditions: MTase-Glo luminescence, SAH detection, recombinant enzyme; measured here: PNMT max response; stronger effect = lower value
[22] = target: Luciferin 4-monooxygenase (Photinus pyralis) (UniProt P08659); assay: Primary firefly luciferase (FLuc) qHTS assay for identification of artifact compounds. (AID 1845220); conditions: outcome: dose series up to 54.1 µM unless noted; also: nearly all actives have a fitted effect of over 60% in size
Procedure, shortened: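 Compounds sat 15 min at room temperature with 10 uM luciferin and 10 uM ATP (pH 7.6 Tris acetate). Firefly luciferase (10 nM final) was then added, and luminescence was read 5 min later. Data normalized to no-enzyme and DMSO controls were Hill-fitted.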

[23] = Primary fluorescence-based thiol-reactive (MSTI) qHTS assay for identification of artifact compounds. (AID 1845221);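 also: thiol-reactive compounds lower the probe fluorescence signal; nearly all actives have a fitted effect of over 65% in size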
Procedure, shortened: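 Compounds were incubated 1 h at room temperature in the dark with the MSTI probe (4 uM) in PBS pH 7.4, 2% DMSO. Signals were normalized between Acetyl-MSTI and MSTI.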

[24] = system: Nanoluciferase (engineered Oplophorus gracilirostris luciferase); assay: Primary Nanoluciferase (NLuc) qHTS assay for identification of artifact compounds. (AID 1845222);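 also: 0% = DMSO and -100% = no enzyme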
Procedure, shortened: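 Luminescence from secreted NLuc (filtered, 1:55-diluted S16 cell medium) read 5 min after Nano-Glo substrate; compounds preincubated 15 min, RT. Hill fits of inhibition normalized to DMSO and no-enzyme.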

[25] = Primary redox qHTS assay for identification of artifact compounds. (AID 1845223);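 also: 0% = DMSO and 100% = reference compound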
Procedure, shortened: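 Redox-cycling detection via DTT (250 uM final) oxidation coupled to Amplex Red (25 uM)/HRP (250 mU/mL) in HBSS. 15 min preincubation plus 30 min after DTT, room temperature. Ex/Em 525/598 nm; 4-parameter Hill fit against DMSO and 10 uM DA3003.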

[26] = system: CAOV3; assay: Primary qHTS to identify gynecologic anti-cancer compounds using libraries of approved drugs and bioactive compounds (AID 1345084); conditions: Gynecologic cancer cell panel viability, ATPlite luminescence, 48 h; series mostly up to 57.5 µM; also: % is scaled to controls: 0 for no effect and ±100 for the full control effect; nearly all actives have a fitted effect of over 55% in size
Procedure, shortened: (§2)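 Luminescence from the ATPlite ATP-monitoring reagent indicates viable cell number; lower signal means cytotoxicity. Cells received compound 16 h after seeding and were exposed for 48 h across five concentrations.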

[27] = system: CASKI; assay: as above; conditions: Gynecologic cancer cell panel viability, ATPlite luminescence, 48 h; series mostly up to 57.5 µM
Procedure, shortened: as §2

[28] = system: Es-2; assay: as above; conditions: Gynecologic cancer cell panel viability, ATPlite luminescence, 48 h; series mostly up to 57.5 µM
Procedure, shortened: as §2

[29] = system: HeLa; assay: as above; conditions: Gynecologic cancer cell panel viability, ATPlite luminescence, 48 h; series mostly up to 57.5 µM
Procedure, shortened: as §2

[30] = system: Hek293T; assay: as above; conditions: Gynecologic cancer cell panel viability, ATPlite luminescence, 48 h, control line for the selectivity index; series mostly up to 57.5 µM
Procedure, shortened: as §2

[31] = system: JEG-3; assay: as above; conditions: Gynecologic cancer cell panel viability, ATPlite luminescence, 48 h; series mostly up to 57.5 µM
Procedure, shortened: as §2

[32] = system: OV90; assay: as above; conditions: Gynecologic cancer cell panel viability, ATPlite luminescence, 48 h; series mostly up to 57.5 µM
Procedure, shortened: as §2

[33] = system: PA-1; assay: as above; conditions: Gynecologic cancer cell panel viability, ATPlite luminescence, 48 h; series mostly up to 57.5 µM
Procedure, shortened: as §2

[34] = system: SKOV3; assay: as above; conditions: Gynecologic cancer cell panel viability, ATPlite luminescence, 48 h; series mostly up to 57.5 µM
Procedure, shortened: as §2

[35] = system: Tov112D; assay: as above; conditions: Gynecologic cancer cell panel viability, ATPlite luminescence, 48 h; series mostly up to 57.5 µM
Procedure, shortened: as §2

Phospholipid hydroperoxide glutathione peroxidase GPX4 (Homo sapiens), sequence (P36969 whole entry, looked up): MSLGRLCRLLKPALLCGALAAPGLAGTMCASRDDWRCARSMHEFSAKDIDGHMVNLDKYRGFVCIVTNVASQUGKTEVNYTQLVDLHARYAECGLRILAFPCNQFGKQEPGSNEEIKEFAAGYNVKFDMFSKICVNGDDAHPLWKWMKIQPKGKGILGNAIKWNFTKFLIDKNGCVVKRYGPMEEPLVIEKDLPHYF
Glutathione peroxidase 1 (Homo sapiens), sequence (P07203 whole entry, looked up): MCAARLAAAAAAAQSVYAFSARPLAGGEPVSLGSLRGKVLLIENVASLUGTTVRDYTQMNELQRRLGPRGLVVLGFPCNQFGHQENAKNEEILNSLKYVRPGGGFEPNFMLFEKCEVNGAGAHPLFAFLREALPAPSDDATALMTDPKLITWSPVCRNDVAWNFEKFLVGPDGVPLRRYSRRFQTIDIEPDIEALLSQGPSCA
Cytochrome P450 2C9 (Homo sapiens), sequence (P11712 whole entry, looked up): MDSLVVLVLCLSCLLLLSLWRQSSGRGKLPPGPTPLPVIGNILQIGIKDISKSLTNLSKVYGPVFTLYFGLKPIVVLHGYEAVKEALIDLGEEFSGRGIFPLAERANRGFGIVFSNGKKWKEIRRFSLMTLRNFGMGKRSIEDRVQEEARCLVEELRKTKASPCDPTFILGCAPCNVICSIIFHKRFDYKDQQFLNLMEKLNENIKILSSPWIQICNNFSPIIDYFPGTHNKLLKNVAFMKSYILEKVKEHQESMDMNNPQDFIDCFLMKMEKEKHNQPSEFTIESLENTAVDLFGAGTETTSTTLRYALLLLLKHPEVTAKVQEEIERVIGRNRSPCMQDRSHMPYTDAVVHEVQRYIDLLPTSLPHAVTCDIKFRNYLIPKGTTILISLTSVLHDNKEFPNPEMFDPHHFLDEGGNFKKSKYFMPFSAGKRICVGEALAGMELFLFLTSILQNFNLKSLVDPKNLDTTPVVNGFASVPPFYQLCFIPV
Nicotinamide N-methyltransferase (Homo sapiens), sequence (P40261 whole entry, looked up): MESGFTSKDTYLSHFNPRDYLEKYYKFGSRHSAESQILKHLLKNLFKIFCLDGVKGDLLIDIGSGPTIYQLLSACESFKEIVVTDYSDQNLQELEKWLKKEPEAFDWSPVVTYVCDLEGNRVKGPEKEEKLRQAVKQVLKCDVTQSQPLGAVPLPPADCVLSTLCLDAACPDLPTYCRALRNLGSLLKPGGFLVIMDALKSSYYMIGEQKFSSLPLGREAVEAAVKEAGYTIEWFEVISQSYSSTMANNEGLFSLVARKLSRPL
Phenylethanolamine N-methyltransferase (Homo sapiens), sequence (P11086 whole entry, looked up): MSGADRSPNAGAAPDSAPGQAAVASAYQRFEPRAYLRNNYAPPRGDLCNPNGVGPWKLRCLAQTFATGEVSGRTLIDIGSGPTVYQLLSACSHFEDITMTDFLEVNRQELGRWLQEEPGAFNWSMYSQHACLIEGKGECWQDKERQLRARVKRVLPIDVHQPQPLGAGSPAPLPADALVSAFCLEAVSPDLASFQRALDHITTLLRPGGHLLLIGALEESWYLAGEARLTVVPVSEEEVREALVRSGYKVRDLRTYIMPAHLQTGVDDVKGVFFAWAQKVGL
Catechol O-methyltransferase (Homo sapiens), sequence (P21964 whole entry, looked up): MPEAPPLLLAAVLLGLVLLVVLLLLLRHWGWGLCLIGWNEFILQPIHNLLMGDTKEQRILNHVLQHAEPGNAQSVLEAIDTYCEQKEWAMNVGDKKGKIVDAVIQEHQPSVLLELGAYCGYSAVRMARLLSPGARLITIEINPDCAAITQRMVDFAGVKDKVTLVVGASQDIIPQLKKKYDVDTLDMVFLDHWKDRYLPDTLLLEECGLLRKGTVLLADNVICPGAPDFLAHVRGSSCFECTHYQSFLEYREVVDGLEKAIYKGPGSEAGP
Cytochrome P450 2D6 (Homo sapiens), sequence (P10635 whole entry, looked up): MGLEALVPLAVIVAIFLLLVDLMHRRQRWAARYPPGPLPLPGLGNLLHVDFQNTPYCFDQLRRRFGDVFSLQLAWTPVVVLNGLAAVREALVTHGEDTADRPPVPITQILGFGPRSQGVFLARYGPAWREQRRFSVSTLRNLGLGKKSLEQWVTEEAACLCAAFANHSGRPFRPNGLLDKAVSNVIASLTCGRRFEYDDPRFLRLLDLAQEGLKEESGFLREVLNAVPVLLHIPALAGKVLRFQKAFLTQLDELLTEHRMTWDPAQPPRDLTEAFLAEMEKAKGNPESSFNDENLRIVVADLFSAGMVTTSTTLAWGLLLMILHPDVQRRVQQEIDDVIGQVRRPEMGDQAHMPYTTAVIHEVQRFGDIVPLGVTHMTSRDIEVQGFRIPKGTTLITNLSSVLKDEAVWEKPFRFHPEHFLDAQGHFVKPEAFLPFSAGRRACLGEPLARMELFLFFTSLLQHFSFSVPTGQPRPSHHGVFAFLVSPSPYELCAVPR
Luciferin 4-monooxygenase (Photinus pyralis), sequence (P08659 whole entry, looked up): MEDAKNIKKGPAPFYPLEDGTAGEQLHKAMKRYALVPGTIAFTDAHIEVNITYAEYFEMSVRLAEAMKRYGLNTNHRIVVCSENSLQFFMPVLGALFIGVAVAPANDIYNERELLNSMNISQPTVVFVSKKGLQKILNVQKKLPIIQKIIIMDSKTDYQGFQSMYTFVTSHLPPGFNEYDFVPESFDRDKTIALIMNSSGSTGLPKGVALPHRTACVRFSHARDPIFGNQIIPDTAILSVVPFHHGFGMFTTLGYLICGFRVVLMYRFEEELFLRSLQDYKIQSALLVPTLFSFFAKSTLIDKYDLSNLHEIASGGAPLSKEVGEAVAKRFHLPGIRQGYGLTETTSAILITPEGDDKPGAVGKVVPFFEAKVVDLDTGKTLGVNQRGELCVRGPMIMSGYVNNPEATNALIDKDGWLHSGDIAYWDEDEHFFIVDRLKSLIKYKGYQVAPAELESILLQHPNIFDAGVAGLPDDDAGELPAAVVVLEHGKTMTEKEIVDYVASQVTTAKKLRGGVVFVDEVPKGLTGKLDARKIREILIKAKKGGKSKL

CNC(C)CC1CCCCC1 (centres undefined)
-28.6% [at 85.7 µM]: activity change, negative = inhibition [8]
inactive: Potency [1] | max response [2] -3.52% | Potency [3] | outcome [4] | Potency [5] | outcome [6] inactive [at 85.7 µM] | Potency [7] | Potency [9] | Potency [10] | max response [11] -19.8% | Potency [12] | Potency [13]

N#Cc1ccc(N2CCN(C(=O)COc3ccc4[nH]cc(CCN)c4c3)CC2)cc1
active: Potency [16] 19 µM | Potency [17] 1.69 µM
2.26%: activity [20]
0.371%: activity change, negative = inhibition [19]
2.22%: activity [21]
-2.1%: activity [18]
inactive: Potency [3] | Potency [14] | Potency [15] | Potency [9] | Potency [10] | outcome [22] | Potency [23] | Potency [24] | Potency [25] | max response [11] -19.2% | Potency [26] | Potency [27] | Potency [28] | Potency [29] | Potency [30] | Potency [31] | Potency [32] | Potency [33] | Potency [34] | Potency [35]
